From PubChem BioAssay AID624309 (Sanford-Burnham Center for Chemical Genomics, 2012)
Hit rate of the full screen: of about 2,000 compounds, about 260 (13%) were called active. These entries were drawn from the full list. Values without a mark were called inactive. Cut-off read from the data, not from the text of the source: active = inhibition mostly above about 42% (no sharp cut-off); inactive = mostly below about 42%.

Each molecule was assayed on Nicotinate mononucleotide adenylyltransferase NadD (Staphylococcus aureus N315) (assay: inhibitors of S. aureus NadD, confirmation, biochemical, colorimetric, single concentration (AID 624309)). Conditions: purified S. aureus NadD, colorimetric enzyme assay; at 20 µM; stronger effect = higher value.

Row | Structure (SMILES) | inhibition
1 | Cc1cccc(NC(=O)c2sc3nc4c(c(-c5ccco5)c3c2N)CCC4)c1 | 21.1%
2 | O=C(O)c1ccc(COCC(F)(F)F)cc1 | 10.3%
3 | CC(C)CC1C(=O)N(Cc2cn(Cc3ccco3)nn2)CCS(=O)(=O)N1Cc1ccc(-c2ccc(Cl)c(Cl)c2)cc1 (configuration not stated) | 35%
4 | Cn1c2ccccc2c(=O)c2c(=O)n(Cc3ccco3)c(COc3ccccc3)nc21 | 10.4%
5 | CC(C)(C)C(=O)Nc1ccc(C(=O)N/N=C/c2ccccc2OC(=O)c2ccc(Cl)cc2Cl)cc1 | 0.49%
6 | CCOc1ccc(NC(=O)c2ccc(NC(=O)COC(=O)c3ccc(NC(=O)CC#N)cc3)cc2)cc1 | 15.8%
7 | COc1ccc(Br)cc1/C=N/Nc1ccc(S(=O)(=O)Nc2ccccc2C(=O)O)cc1[N+](=O)[O-] | 73.9% (active)
8 | Cc1oc2c(C)c3oc(=O)c(CC(=O)N[C@@H](CC(C)C)C(=O)N[C@@H](Cc4ccccc4)C(=O)O)c(C)c3cc2c1C | 43.8%
9 | S=c1[nH]nc(Nc2ccccc2)s1 | 45.2%
10 | COc1ccc(C(=O)Nc2cccc(/C=C(/CCC(=O)O)c3nc4ccccc4s3)c2)cc1 | 35.7%
11 | CCC(c1nnnn1Cc1ccco1)N(Cc1cc2cc(OC)ccc2[nH]c1=O)C1CCCCC1 (configuration not stated) | 14.9%
12 | C#Cc1cc(N2CCN(C(=O)c3ccoc3)CC2)n2nc(-c3cccc(Cl)c3)cc2n1 | 25.9%
13 | C/C(=N\NC(=O)CNc1cccc2ccccc12)c1ccc(Br)s1 | 8.07%
14 | CS(=O)(=O)c1sc2nc(-c3ccccc3)cc(-c3ccccc3)c2c1N | 1.76%
15 | CCOc1ccc2nc(/N=C/c3nc(-c4ccccc4)oc3O)sc2c1 | 5.96%
16 | O=C(COC(=O)c1ccc(Oc2ccccc2)cc1)Nc1nnc(-c2ccccc2)o1 | 72.6% (active)
17 | Nc1nc2n(n1)C(c1ccco1)CC(c1ccc(Cl)c(Cl)c1)N2 (configuration not stated) | 13.2%
18 | Cc1ccc(C(=O)NNC(=O)c2cc3cc4ccccc4nc3s2)cc1 | 65.5% (active)
19 | CCn1cc(C(=O)NCCCN2CCCCCC2)c(=O)c2cc(S(=O)(=O)N3CCc4ccccc4C3)ccc21 | -16.2%
20 | Cc1ccc(-c2nc(-c3cccnc3)sc2CC(=O)Nc2ccc(C)c(Cl)c2)cc1 | -1.82%
21 | NC(=O)c1ccc(NC(=O)COC(=O)c2c3c(nc4ccccc24)/C(=C\c2ccc4c(c2)OCO4)CCC3)cc1 | 45.2%
22 | COc1ccc(NC(=O)/C(C#N)=C\c2cc(OC)c(OCc3ccc(C(=O)O)cc3)cc2Br)cc1 | 11%
23 | O=C(Cc1csc(Nc2nc(=S)[nH]c3ccccc23)n1)NCCCN1CCN(c2cccc(Cl)c2)CC1 | 33.7%
24 | CC(C)c1ccc2c(c1)c(SC(C)(C)C)c(CC(C)(C)C(=O)O)n2Cc1ccc(Cl)cc1 | 28.1%
25 | Cc1cc(O)c(C(=O)/C=C/c2c(F)c(F)c(F)c(F)c2F)c(=O)o1 | 12.9%
26 | COc1cccc(-c2nn(-c3ccccc3)cc2/C=C(\C#N)C(=O)NCCCn2ccnc2)c1 | 2.7%

Row | Structure (SMILES) | inhibition
27 | CCc1ccc(-n2c(=S)sc3c(=O)n(-c4ccccc4OC)c(=S)[nH]c32)cc1 | 5.54%
28 | O=C(CSc1nc(Nc2ccccc2)nc(N2CCOCC2)n1)Nc1cc(Cl)ccc1O | 43.2%
29 | Cc1ccc(/C=C/C(=O)Nc2ccc([N+](=O)[O-])c(NC(=O)/C=C/c3ccc(C)o3)c2)o1 | 60.6% (active)
30 | O=C(Nc1nnc(-c2ccccc2)o1)c1cc(-c2cccs2)nc2ccccc12 | 55.5% (active)
31 | NC(c1csc(NC(=O)Nc2ccccc2Oc2ccccc2)n1)c1ccccc1Cl (configuration not stated) | 25.9%
32 | COc1ccc(-c2nn(-c3ccccc3)cc2/C=N/Nc2ccccn2)cc1OC | 5.86%
33 | Cc1cc(C)c(S(=O)(=O)NN=C2c3ccccc3[C@H]3Cc4csc[n+]4[C@@H]23)c(C)c1 | 30.1%
34 | Cc1ccc(-n2c(SCC(=O)N/N=C/C=C/c3ccccc3[N+](=O)[O-])nc3ccccc3c2=O)cc1 | 3.65%
35 | Cn1cncc1C#Cc1c(-c2ccsc2)sc2ccccc12 | 9.54%
36 | COC(=O)c1ccc2nc(-c3ccc(C)cc3)c(Cc3ccc(OC)cc3C)n2c1 | 12.6%
37 | NNc1cccc(C=Cc2ccccc2)cc1=O | 39.5%
38 | C=CC1=C(C(=O)O)N2C(=O)[C@@H](NC(=O)/C(=N/OCC(=O)O)c3csc(N)n3)[C@H]2SC1 | 95.8% (active)
39 | CCOc1cc(/C=C2/N=C(c3ccc(C(C)(C)C)cc3)OC2=O)cc(Cl)c1OS(C)(=O)=O | 11.4%
40 | CCOc1ccc(CCN2C(=S)N([C@@H](CC(C)C)CN3CCC[C@@H]3CN3C(=S)NC[C@@H]3Cc3ccc(O)cc3)C[C@@H]2Cc2ccc(O)cc2)cc1 | 29.1%
41 | O=C(COc1ccc(/C=N/NC(=O)c2ccc(O)cc2)cc1)Nc1ccc([N+](=O)[O-])cc1 | 15.9%
42 | N#CC1=C(SCc2ccc(C#N)cc2)N=C(N)C(c2nc(-c3ccccc3)cs2)C12CCCCC2 (configuration not stated) | 24.2%
43 | Cc1ccc(C(=O)Oc2coc(CSc3nnc(NC(=O)c4cccs4)s3)cc2=O)cc1C | 13.8%
44 | O=C(CSc1nc2ccccc2c(=O)[nH]1)Nc1nc(-c2ccc(Br)cc2)cs1 | 6.59%
45 | CCOc1ccc(-c2n[nH]c(=S)n2/N=C/c2cc3c(cc2[N+](=O)[O-])OCO3)cc1 | 4.81%
46 | Cc1cc(N2C(=O)C(O)=C(C(=O)c3ccc(C)o3)C2c2ccc(OCc3ccccc3)cc2)no1 (configuration not stated) | 51.4% (active)
47 | O=C(COC(=O)c1cc(=O)[nH]c2ccccc12)Nc1nc(-c2cccc(Br)c2)cs1 | 5.44%
48 | CCCCCCc1cc2cc(-c3nnc(-c4ccccc4)o3)c(=O)oc2cc1O | -1.61%
49 | Cc1ccc(Cn2nnc3c(=O)[nH]c(C4CCN(S(=O)(=O)/C=C/c5ccccc5)CC4)nc32)cc1 | 37%
50 | C[C@H](CO)N1C[C@H](C)[C@H](CN(C)C(=O)Nc2ccc(C(F)(F)F)cc2)Oc2c(NC(=O)c3ccncc3)cccc2C1=O | 27.5%
51 | O=C(CSc1nnc(-c2cccnc2)n1Cc1ccco1)c1ccc(Cl)c(Cl)c1 | 32.6%
52 | CCCCCCC(=O)Nc1nc(C)c(-c2csc(Nc3cc(Cl)ccc3OC)n2)s1 | 5.75%

Row | Structure (SMILES) | inhibition
53 | COc1ccc(NS(=O)(=O)c2ccc(NC(=S)NC(=O)/C=C/c3ccc(C)cc3)cc2)nn1 | 58.1% (active)
54 | CC(=O)Nc1ccc(C(=O)Nc2nc(-c3cc(C)n(Cc4ccccc4)c3C)cs2)cc1 | 14.3%
55 | CC(=O)Nc1ccc(Nc2cc(C)nc(Nc3ccc(NC(C)=O)cc3)n2)cc1 | 9.22%
56 | CC(C)Oc1ccc(/C=C(\NC(=O)/C=C/c2ccco2)C(=O)NCCc2nc3ccccc3[nH]2)cc1 | 37.9%
57 | CCCn1c(C)cc(-c2csc(NC(=O)CCc3nc4ccccc4c(=O)[nH]3)n2)c1C | 25.1%
58 | Cc1nn2c(c1-c1ccccc1)N=C(c1ccco1)CC2c1ccccc1 (configuration not stated) | 21.2%
59 | O=C(NC(Cc1c[nH]c2ccccc12)C(=O)N/N=C/c1ccc(Br)cc1)c1cccs1 (configuration not stated) | 25.7%
60 | O=C(Nc1ccc(NC(=O)c2cccs2)cc1)c1ccc2ccccc2c1 | -0.66%
61 | O=C1NC[C@H](Cc2ccc(O)cc2)N(C[C@@H]2CCCN2C[C@H](Cc2ccccc2)N2C[C@H](Cc3ccccc3)N(CC3CCCCC3)C(=O)C2=O)C1=O | 38.1%
62 | O=C(Nc1cccc(-c2nc3ccccc3[nH]2)c1)c1ccc(C(=O)Nc2cccc(-c3nc4ccccc4[nH]3)c2)cc1 | 34.9%
63 | CCN(CC)C(=O)c1sc2nc(-c3ccccc3)ccc2c1N | -11.1%
64 | Cc1ccc(NS(=O)(=O)c2ccc(N/N=C/c3ccccc3OCC(=O)O)c([N+](=O)[O-])c2)c(C)c1 | 64.9% (active)
65 | O=C(Nc1ccc(S(=O)(=O)Nc2nccs2)cc1)c1cc(-c2ccncc2)nc2ccccc12 | 44.5% (active)
66 | CCOc1ccc2nc(N3CCCN(C(=O)Nc4ccccc4C)CC3)c(C#N)cc2c1 | -3.08%
67 | Nc1ccc2nc3c(=O)[nH]c(=S)[nH]c3nc2c1 | 72.4% (active)
68 | COc1cccc2sc(NNC(=O)c3nc4ccccc4s3)nc12 | 43.7%
69 | Cc1nc(N2CCN(c3ccccn3)CC2)c2c(C)c(C(=O)Nc3ccc(F)c(Cl)c3)sc2n1 | 3.33%
70 | COc1cc(C2CC(=O)N3CN(Cc4ccccc4)CSC3=C2C#N)ccc1OCc1ccccc1 (configuration not stated) | 4.07%
71 | c1ccc(-c2nccc(-c3ccc(-n4cnc5ccccc54)cc3)n2)nc1 | 16.5%
72 | Cc1ccc(Cn2c(=N)c(S(=O)(=O)c3ccc(C)cc3)cc3c(=O)n4ccccc4nc32)cc1 | 20.4%
73 | Cc1cc2nc(-c3ccco3)c(Cc3cccc(F)c3)n2c(C)c1Br | 22.4%
74 | N#CCC(=O)Nc1ccc(C(=O)OCC(=O)Nc2sc3c(c2C#N)CCCC3)cc1 | 24.8%
75 | O=C1Nc2cc(C(=O)N3CCN(c4ccc(F)cc4)CC3)ccc2NC1CSCc1cccc(F)c1 (configuration not stated) | 41.8%
76 | Cc1ccc(-c2cc(C(=O)N/N=C/C=C/c3ccco3)c3ccccc3n2)cc1C | 4.81%
77 | Cc1ccc2nc(/C(C#N)=C\c3ccc(OC(=O)c4cccs4)cc3)[nH]c2c1 | 21%
